Whole data set: some 25,000 sequences, median “ln(normalized median fluorescence intensity)” near 6.7, cut for the highest 2% near 10. Only a selection was taken, and the highest values are over-represented in it overall.
Each sequence was assayed on PfHDP1 homeodomain (GST-tagged) (assay: gcPBM binding intensity (ln(normalized median fluorescence intensity)); higher = stronger DNA binding).
Outline: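 GST-tagged P. falciparum DNA-binding domains, expressed in E. coli (about 25 μg on average), were applied for 1 h to an Agilent 4 × 180k array of primer-extended double-stranded 36-bp intergenic genomic probes plus negative controls. The binding buffer was 1× PBS with 1% milk, 0.2 mg/ml BSA, 0.5% salmon testes DNA and 0.03% Triton X-100. Bound protein was detected with Alexa488 anti-GST antibody and scanned at 488 nm. Binding intensity is the highest Masliner-normalised natural-log median intensity across replicate spots of either probe orientation.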

| Sequence | gcPBM binding intensity (ln) |
| --- | --- |
| AAAAAAAAAAAAAAATGTACATATATATATTATAAA [XGTACX_site518] | 6.33 |
| TTTTTCATAAGAAGCACACAAAAAATGATAGAGAAT [CACACA_site1417] | 7.39 |
| TGTATTATATATACACAAATATTTATGTGTGTGTTT [XGTACX_negctrl_site475] | 6.71 |
| ATATTGATACATCCAATACACACTACATATAATGAT [CACACA_site1874] | 6.82 |
| AAATAAATCTTATGCACACAAATAATTAATGAAACA [CACACA_site5011] | 10.6 |
| TTTGAACTCTTAAGTGGTACAAATTTGTATTTTCTC [XGTACX_site2322] | 6.52 |
| CGCGAACATACATACACACACATATATATATCTGTA [CACACA_site4277] | 6.98 |
| ACATATTATTCAAGTGCACACTTTATATTTATGATT [CACACA_site3295] | 8.81 |
| TTTAAAATGGGACTTTGAAAAAAAAAAAAAAAAACA [TGCATGCA_negctrl_site111] | 6.1 |
| ACATAAGATGAAAAATGTACATTCAAAAAATGAAAT [XGTACX_site3227] | 6.52 |
| AAAAAAAAATTAAACATACACACGTTACTATTTTTA [CACACA_site1687] | 6.29 |
| TTTTCATATTATAGTGCACACAAAAATATATATATG [CACACA_site8929] | 10.3 |
| TTTTTTTAAATTATATGTACATAATTTTAATTTTAT [XGTACX_site5086] | 6.43 |
| TTATATGCTCAATGTTGTACATGTAGATATATATAT [XGTACX_site8211] | 9.77 |
| AATTAAAAAGTTTTTAATGTTTTTAATTTTTTCCAC [XGTACX_negctrl_site423] | 5.99 |
| TCTTGTTCGCCCTATTGTACAAACATATATTGTGAT [XGTACX_site2884] | 7.27 |
| GTACACATATAATATACACACAACAAATATGCACAT [CACACA_site1010] | 10.6 |
| ATATATTTTATATGTGTGCACTATATATATATATAT | 10.8 |
| TTTGAATACTGAATGGTGCAAATTGTTCTCCCCATG | 10.5 |
| ATATATGATGTATTTGTGCACATATATATATTATTA [GTGCAC_site9471] | 10.7 |
| TCATATATCCTTATCACACATATAATAAATTCCCTT [CACACA_site4457] | 6.59 |
| AGAGTACAAGTAAATACACACATATAGATGAAAATA [CACACA_site6635] | 6.88 |
| TTAATTATTATATAAGTGCAATAATAAAAAGTTGTA [GTGCAC_site9552] | 9.36 |
| TTATATAATTTAATAGTGCAATTATATTAATTTTTC | 8.66 |
| AAAATGCATTTGATGTGTACGCATTATAAAGAACAA [XGTACX_site4203] | 7.39 |
| ATAAATATGTAAAAAACATGCAAAAAATTAAAGACA [TGCATGCA_site912] | 7.22 |

| Sequence | gcPBM binding intensity (ln) |
| --- | --- |
| TTTTATTCCTTCTTTGCACACGTTTAAAAATATATA [CACACA_site2899] | 10.3 |
| AAATAAAAATTAAAAAAATAGAAACGAATTGAATGC [TGCATGCA_negctrl_site365] | 6.69 |
| TTTTTATGGACTATGGTGCATTATATATAAATGAAA [GTGCAC_site9557] | 10.3 |
| ATGTATGCAAAAATGGTGCATATTAAATGTATAACA [GTGCAC_site9722] | 10.5 |
| GTATTTCTTTAATATACACACACCAAAACAAAAAAA [CACACA_site579] | 6.98 |
| TATTTTAGTAAAGGTGGTACTTTTAAGTTCATGTAT [XGTACX_site1854] | 6.23 |
| TTAATTTATTTATGCACACATATATAATTACACATA [CACACA_site4544] | 10.7 |
| ACATTCTGATGGTGATTATTAATTATTACAAAAATT [CACACA_negctrl_site283] | 6.01 |
| GTGTGCAAAAATTGTTGTACATTATATATAAAAAAA [XGTACX_site3246] | 10.6 |
| TTTTTGTTATTATGTGTGCACATATATATATATATA | 10.4 |
| CATTATATGATTTATGTGCACATTCATTTATTTTAA | 10.8 |
| ATAATATATATATATGCATGTACATATTTATCTTTA [TGCATGCA_site32] | 6.74 |
| TATATATAAGCGTGTACACATTCTGAGTGTTGTATA [CACACA_site4502] | 7.02 |
| AATAGATTTTTATGCGTGCACACATTTAACAAAAAA | 10.3 |
| ATACATAAAATTAAAACACACATTTGATTAAATACG [CACACA_site7088] | 6.6 |
| TATATATATATAATTGCACACATCAAGTTTGATGTT [CACACA_site1288] | 9.99 |
| TATATATATATGTGCACACATATATAATATGTATAA [CACACA_site715] | 10.1 |
| TATATGTATGTTTGTGTGCACACATAAATATTATAT | 10.5 |
| TTTTCTGTATATTGTGTGCACACAATTAACAAAAAA [GTGCAC_site9817] | 10.6 |
| TATAAAAAAATAAAAGGAATATACTTGCAAAGGGTA [CACACA_negctrl_site1438] | 8.14 |
| AATGCACAGCTCTTAGGCAAAAGTGGGTATTTACAC [GTGCAC_negctrl_site579] | 8.63 |
| AATATAACTTTTTGCACACTTAATTTTTTTTTTTAA [CACACA_site3365] | 10.6 |
| GCTTATAAGATATGCACACACAACACTTACAAAAAA [CACACA_site817] | 9.27 |
| TATAAGGCAATAATAGTGCACTAAGATATATAATGA | 10.7 |
| TTATGTTATATATACACACACAAAAGAAAAAAAAAA [CACACA_site2987] | 6.48 |
| CATCCACATATATGTACACACATATATATATATATA [CACACA_site2964] | 9.46 |

From the supplement of paper PMC11417369
